# PubChem BioAssay
# Values joined by “and” are separate entries in the source; they are usually repeats but may differ in a detail not shown here. Equal entries are not always repeated. Active and inactive are the calls of the source.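 The calls were made as follows, unless noted: active = mean z-score across replicates of 1.96 or higher in either the MELAS or the Rieske mutant cell line; inactive = the rest.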 *1 amine or outer side, *2 acyl side, *3 side chain or, on linkers, in order; H or OH if unused. Where a SMILES comes first, the peptide text is derived from it. Bridges are numbered along the chain shown (N, C = ends). Roman numbers before positions name the chains, in order. [ ]: non-standard residue; d: D form. The star is where a group is joined. Hexamethylenediamine = C(CCCN[*:2])CCN[*:1]; Dip = N[CH](C(=O)O)C(c1ccccc1)c1ccccc1; Chg = N[CH](C(=O)O)C1CCCCC1; Cbz = O=C(OCc1ccccc1)*; NMeA = CN[CH](C)C(=O)O
# What was measured:
# [1] = viability loss with induced miR-34 in A549 – imaging, A549 dox-inducible miR-34, nuclei and caspase counts, primary screen (AID 1347080;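 active = compounds whose cell count with miR-34 switched on is under 0.7 times the count with it off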); settings: A549 miR-34 inducible, Hoechst nuclei count, 48 h
# [2] = MELAS cybrid and Rieske KO viability enhancers – cell-based, MELAS cybrids, Rieske KO mouse fibroblasts, CellTiter-Glo, primary screen (AID 1508586); settings: low glucose;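 also: z relative to plate mean and SD of compound and empty wells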
# [3] = stronger effect = lower value, cell number ratio, induced over uninduced
# [4] = measured here: relative caspase fold change +Dox/-Dox
# [5] = measured here: total cells with miR-34 induction, stronger effect = lower value
# [6] = measured here: total cells without miR-34 induction
# [7] = MELAS cybrid survival, CellTiter-Glo 48 h, stronger effect = higher value
# [8] = Rieske KO mouse fibroblast survival, CellTiter-Glo 72 h
# Also: test concentration not given here.
SMILES,"fold change [1, 3]","fold change [1, 4]","cell count [1, 5]","cell count [1, 6]","z-score [2, 7]","z-score [2, 8]"
CNCc1cc(-c2ccccc2F)n(S(=O)(=O)c2cccnc2)c1,0.924 (inactive),0.437,8460,9150,-0.328 (inactive),0.241
COc1cc(C2Oc3cc(C4Oc5cc(O)cc(O)c5C(=O)C4O)ccc3OC2CO)ccc1O (stereo not given),0.923 (inactive),0.695,9600,10400,-0.412 (inactive),0.872
COCC(NC(=O)c1cnc(C)s1)C(=O)NC(COC)C(=O)NC(Cc1ccccc1)C(=O)C1(C)CO1 (stereo not given),0.898 (inactive),1.09,714,796,0.992 (inactive),-0.399
Cc1c(C(=O)Nc2ccc(N3CCC(N4CCOCC4)CC3)c(C#N)c2)cnn1-c1ccc(Cl)cc1,0.979 (inactive),0.399,1870,1910,-0.464 (inactive),-0.322
O=C1O[C@H](C(O)CO)C(O)C1O (stereo not given in full),0.859 (inactive),0.731,8460,9850,-0.207 (inactive),-0.154
CC(Cc1cc2c(c(C(N)=O)c1)N(CCCO)CC2)NCCOc1ccccc1OCC(F)(F)F (stereo not given),0.869 (inactive),0.814,6950,8000,-0.42 (inactive),-0.511
CNC(C)C(=O)NC(C(=O)N1CCCC1C(=O)NC(C(=O)NCCCCCCNC(=O)C(NC(=O)C1CCCN1C(=O)C(NC(=O)C(C)NC)C1CCCCC1)C(c1ccccc1)c1ccccc1)C(c1ccccc1)c1ccccc1)C1CCCCC1 (stereo not given) (I: H-[NMeA][Chg]P[Dip] / II: H-[NMeA][Chg]P[Dip]; linker I:C-II:C via Hexamethylenediamine; configuration not given here),0.971 (inactive),0.501,8750,9000,-0.461 (inactive),-0.132
CC(C)N(CC1OC(n2cnc3c(N)ncnc32)C(O)C1O)C1CC(CCc2nc3ccc(C(C)(C)C)cc3[nH]2)C1 (stereo not given),0.923 (inactive),0.796,8950,9700,-0.166 (inactive),-0.146
COc1cc(C(C)=O)ccc1O,0.901 (inactive),0.815,7660,8500,-0.427 (inactive),-0.0762
CC(C)CC(NC(=O)C(Cc1ccccc1)NC(=O)c1cnccn1)B(O)O (stereo not given),0.948 (inactive),0.953,1020,1080,-0.496 (inactive),-2.5
CC(=O)Nc1cccc2c1c(Sc1ccc(Cl)cc1)c(C)n2CC(=O)O,0.864 (inactive),0.281,7890,9130,-0.287 (inactive),-2.23
Nc1nc(CC(=O)Nc2ccc(CCNCC(O)c3ccccc3)cc2)cs1 (stereo not given),0.898 (inactive),1.03,8660,9650,-0.0817 (inactive),-0.148
COC1CC2CCC(C)[C@@](O)(O2)C(=O)C(=O)N2CCCCC2C(=O)OC(C(C)CC2CCC(OCCO)C(OC)C2)CC(=O)C(C)C=C(C)C(O)C(OC)C(=O)C(C)CC(C)C=CC=CC=C1C (stereo not given in full),1.03 (inactive),1,4550,4420,0.115 (inactive),1.87
Cc1c(C(=O)Nc2ccc(N3CC(C)OC(C)C3)nc2)cccc1-c1ccc(OC(F)(F)F)cc1 (stereo not given),0.962 (inactive),0.609,6270,6520,-0.33 (inactive),0.503
Cc1c(O)cccc1C(=O)NC(CSc1ccccc1)C(O)CN1C[C@H]2CCCC[C@H]2CC1C(=O)NC(C)(C)C (stereo not given in full),0.999 (inactive),0.485,7710,7710,-0.177 (inactive),-0.0438
CC1(C)OC2C[C@H]3[C@@H]4CCC5=CC(=O)CC[C@]5(C)[C@]4(F)C(O)C[C@]3(C)[C@@]2(C(=O)CCl)O1 (stereo not given in full),0.851 (inactive),0.816,4440,5220,-0.306 (inactive),-0.265
CC(NC(=O)Cc1cc(F)cc(F)c1)C(=O)NC(C(=O)OC(C)(C)C)c1ccccc1 (stereo not given),0.856 (inactive),0.819,7300,8530,-0.187 (inactive),0.801
C=CCC1C=C(C)CC(C)CC(OC)C2O[C@@](O)(C(=O)C(=O)N3CCCC[C@H]3C(=O)OC(C(C)=CC3CCC(O)C(OC)C3)C(C)C(O)CC1=O)C(C)CC2OC (stereo not given in full),0.917 (inactive),0.834,7870,8580,-0.545 (inactive),0.683
Nc1cc(F)ccc1NC(=O)C=Cc1cnn(CC=Cc2ccccc2)c1,0.91 (inactive),0.53,6990,7680,-0.402 (inactive),-2.77
COc1ccc(C2CC(=O)c3c(O)cc(OC4OC(COC5OC(C)C(O)C(O)C5O)C(O)C(O)C4O)cc3O2)cc1O (stereo not given),0.944 (inactive) and 0.996 (inactive),0.804 and 0.887,9100 and 9620,9630 and 9660,-0.317 (inactive) and -0.329 (inactive),0.0192 and 0.287
O=C(CCc1ccc(O)cc1)c1c(O)cc(O)cc1OC1OC(CO)C(O)C(O)C1O (stereo not given),0.988 (inactive),0.673,10200,10400,-0.378 (inactive),0.518
CCC(=O)NCCC1CCc2ccc3c(c21)CCO3 (stereo not given),0.931 (inactive),4.33,8720,9370,-0.89 (inactive),0.046
Oc1cc(O)cc(C=Cc2ccc(O)c(O)c2)c1,0.901 (inactive),0.971,9720,10800,-0.345 (inactive),0.783

SMILES,"fold change [1, 3]","fold change [1, 4]","cell count [1, 5]","cell count [1, 6]","z-score [2, 7]","z-score [2, 8]"
CC1CN(CC(=O)Nc2ccc3c(c2)Cc2cccc(-c4cc(=O)cc(N5CCOCC5)o4)c2S3)CC(C)O1 (stereo not given),0.994 (inactive),1.1,5760,5800,2.51 (active),1.29
CC1(C)O[C@H]2CC(=O)OC[C@]23[C@H]2CC[C@@]4(C)C(c5ccoc5)OC(=O)C5O[C@]54[C@@]2(C)C(=O)C[C@@H]13 (stereo not given in full),0.854 (inactive),0.906,8580,10000,-0.275 (inactive),-0.503
CCC(C)(C)c1ccc(CC(C)CN2CC(C)OC(C)C2)cc1 (stereo not given),0.944 (inactive),0.765,8210,8700,-0.433 (inactive),0.477
CC(C)CC(C=O)NC(=O)C(CC(C)C)NC(=O)C(CC(C)C)NC(=O)OCc1ccccc1 (stereo not drawn) (Cbz-Leu-Leu-Leu-aldehyde; configuration not given here),0.872 (inactive),0.735,2300,2640,-0.114 (inactive),-3.43
COC(=O)C1=COC(OC2OC(CO)C(O)C(O)C2O)[C@H]2C(CO)=CC[C@H]12 (stereo not given in full),0.942 (inactive),0.842,7570,8040,-0.247 (inactive),-0.0973
COCCOC(=O)C1=C(C)NC(C)=C(C(=O)OCC=Cc2ccccc2)C1c1cccc([N+](=O)[O-])c1 (stereo not given),1.06 (inactive),0.275,6590,6240,-0.669 (inactive),0.105
C[C@]12CCC(O)CC1=CCC1C2CC[C@]2(C)C(n3cnc4ccccc43)=CCC12 (stereo not given in full),0.927 (inactive),0.715,7740,8340,-0.32 (inactive),-0.165
CC(C)N(CCC(c1ccccc1)c1cc(CO)ccc1O)C(C)C (stereo not given),0.934 (inactive),1.04,9810,10500,-0.366 (inactive),0.299
CCCN1CC(CSC)C[C@@H]2c3cccc4[nH]cc(c34)C[C@H]21 (stereo not given in full),0.938 (inactive),0.485,7000,7460,-0.0829 (inactive),-0.225
CC1CCO[C@H]2Cn3cc(C(=O)NCc4ccc(F)cc4F)c(=O)c(O)c3C(=O)N12 (stereo not given in full),1 (inactive),0.731,8400,8370,-0.34 (inactive),0.66
COc1cc(C=CC(=O)N2CCN(CC(=O)N3CCCC3)CC2)cc(OC)c1OC,0.989 (inactive),0.412,8470,8570,-0.177 (inactive),-0.0197
O=C(O[C@H]1CN2CCC1CC2)N1CCc2ccccc2C1c1ccccc1 (stereo not given in full),0.932 (inactive),0.636,6880,7380,-0.171 (inactive),0.000903
COC(=O)C(Cc1ccccc1)NC(=O)C(N)CC(=O)O (stereo not drawn) (H-Asp-Phe-OMe; configuration not given here),0.938 (inactive),0.532,8220,8770,-0.285 (inactive),-0.555
CC(CCC(=O)O)C1CC[C@H]2[C@@H]3CC(O)[C@@H]4CC(O)CC[C@]4(C)[C@@H]3CC[C@]12C (stereo not given in full),0.928 (inactive),0.729,9520,10300,-0.299 (inactive),0.38
COc1ccc(CC(NC(=O)C(C)NC(=O)CN2CCOCC2)C(=O)NC(Cc2ccccc2)C(=O)[C@]2(C)CO2)cc1 (stereo not given in full),1.43 (inactive),1,990,690,-0.544 (inactive),-7.62
CCN1CCN(C(=O)NC(C(=O)NC2C(=O)N3C(C(=O)O)=C(CSc4nnnn4C)CS[C@H]23)c2ccc(O)cc2)C(=O)C1=O (stereo not given in full),0.907 (inactive),0.724,7730,8520,0.121 (inactive),0.0185
O=C(c1ccc(C=Cc2n[nH]c3ccccc23)cc1)N1CCNCC1,0.879 (inactive),0.981,2420,2750,0.658 (inactive),-1.76
NCCCCCNCC12CC3CC(CC(C3)C1)C2,0.991 (inactive),0.726,8590,8670,-0.291 (inactive),-0.0827
CCC1C(=O)N(C)c2cnc(Nc3ccc(C(=O)NC4CCC(N5CCN(CC6CC6)CC5)CC4)cc3OC)nc2N1C(C)C (stereo not given),1.2 (inactive),0.875,1460,1210,6.19 (active),-4.08
NC(N)=NN=Cc1c(Cl)cccc1Cl,0.921 (inactive),0.613,8130,8830,-0.139 (inactive),-0.245
COc1cc(C=CC(=O)C=C(O)C=Cc2ccc(O)c(OC)c2)ccc1O,0.901 (inactive),0.689,8110,9000,-0.431 (inactive),0.0298
COC1C(O)CC(=O)OC(C)CC=CC=CC(OC2CCC(N(C)C)C(C)O2)C(C)CC(CC=O)C1OC1OC(C)C(OC2C[C@](C)(O)C(O)C(C)O2)C(N(C)C)C1O (stereo not given in full),0.934 (inactive),0.625,8350,8940,-0.212 (inactive),-0.158
